AmpC detergent: qHTS Inhibitors of AmpC Beta-Lactamase (assay with detergent) | P00811 | AmpC hydrolysis of nitrocefin, absorbance 480 nm, 0.01% Triton | Potency, µM (doses to about 114 µM), hits mostly inhibitors | actives 0.041% (n = 370,000) | AID 485294, 2010; note: nearly all actives have a fitted effect of over 25% in size
Target sequence (P00811 whole entry, looked up): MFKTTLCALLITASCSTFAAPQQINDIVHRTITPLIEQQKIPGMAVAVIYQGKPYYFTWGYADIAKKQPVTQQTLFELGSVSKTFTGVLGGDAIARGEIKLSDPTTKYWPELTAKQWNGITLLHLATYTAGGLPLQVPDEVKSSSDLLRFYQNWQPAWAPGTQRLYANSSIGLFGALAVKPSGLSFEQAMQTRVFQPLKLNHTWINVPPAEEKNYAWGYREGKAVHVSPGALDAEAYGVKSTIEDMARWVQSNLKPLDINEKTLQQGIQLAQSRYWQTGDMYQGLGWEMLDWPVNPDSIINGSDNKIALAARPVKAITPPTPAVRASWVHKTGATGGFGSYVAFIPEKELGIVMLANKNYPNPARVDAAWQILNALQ
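AmpC (5.3 nM in the dispensed reagent) in 20 mM phosphate pH 7.0 with 0.01% (detergent screen) or 0.0001% Triton X-100 was preincubated with compounds for 15 min at room temperature. Nitrocefin was then added from an 800 uM solution, and hydrolysis was followed at 480 nm.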
AmpC no deterg: qHTS Inhibitors of AmpC Beta-Lactamase (assay without detergent) | P00811 | AmpC nitrocefin hydrolysis, absorbance 480 nm, 0.0001% Triton | Potency, µM (highest dose often 57.1 µM), usual class: inhibitors | actives 0.52% (n = 330,000); note: nearly all actives have a fitted effect of over 20% in size
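AmpC (5.3 nM in the dispensed reagent) in 20 mM phosphate pH 7.0 with 0.01% (detergent screen) or 0.0001% Triton X-100 was preincubated with compounds for 15 min at room temperature. Nitrocefin was then added from an 800 uM solution, and hydrolysis was followed at 480 nm.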
Sm TGR block: qHTS Assay for the Inhibitors of Schistosoma Mansoni Peroxiredoxins; Schistosoma mansoni thioredoxin glutathione reductase (TGR), Q962Y6; purified TGR, DTNB reduction, TNB absorbance 405 nm; Potency, µM (top dose mostly 114 µM), most hits filed as inhibitors; actives 3% (n = 360,000); note: nearly all actives have a fitted effect of over 60% in size
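TGR 20 nM + NADPH 100 uM (dispensed conc.), cpd preinc 15 min RT; start with NADPH (500 uM addition) then DTNB (15 mM addition). Kinetic TNB absorbance, 405 nm filter. Four-parameter Hill fit across titration.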
Large screens that a line does not name were inactive. A selection: hits, their analogues and other compounds. The true share with any hit is near 3.3%. Calls come from the whole dose curve; as a rule, active = well fitted curve in the direction sought with a large enough effect; inconclusive = small, poorly fitted or top-dose-only effect, or another doubt; inactive = no such curve, though single readings can be large; an effect the other way counts as inactive or inconclusive.

CC(=O)c1ccc(OCCCN2CCCCC2)cc1	none
COc1ccc2cc3cc(C(=O)N4CCN(c5ccccc5F)CC4)oc3nc2c1	none (no result: AmpC no deterg)
Cc1ccnn1-c1ccc(C(=O)OCC(=O)Nc2ccc(F)cc2)cc1	none
Cc1ccc(CNc2ccccc2C(=O)O)s1	none
Cc1ccc(S(=O)(=O)CCC(=O)OCC(=O)NC(=O)c2ccccc2)cc1	none
N#C/C=C/C(=C\Nc1ccc(Cl)cc1)S(=O)(=O)c1ccccc1	Sm TGR block inconclusive
CCOc1ccc(NC(=O)c2c(NC(=O)c3ccccc3Br)sc3c2CCC(C)C3)cc1 (configuration not stated)	none (no result: AmpC no deterg)
CCOc1cc(Br)c(C2C(C(=O)OC)=C(C)NC3=C2C(=O)c2ccccc23)cc1OCC (configuration not stated)	Sm TGR block 22µM (no result: AmpC no deterg)
COc1ccc(OC)c(-c2csc(N(Cc3ccco3)C(=O)c3cccs3)n2)c1	none
CC(=O)N1CN(Cc2ccccn2)Cc2c1sc1c2CCCC1	Sm TGR block 40µM
CCC(/C=C1\Sc2ccc(OC)cc2N1CC)=C\c1sc2ccc(OC)cc2[n+]1CCCS(=O)(=O)[O-]	none
CC1CCCCN1C(=O)c1ccc(C(=O)Nc2ccc(F)cc2)cc1 (configuration not stated)	AmpC detergent inconclusive
Clc1ccc(-c2cn3c(n2)-c2ccccc2C3)cc1Cl	none
CCOC(=O)c1cc2c(=O)n3ccccc3nc2n(Cc2ccco2)c1=NC(=O)c1ccc(Br)cc1	Sm TGR block inconclusive (no result: AmpC no deterg)
O=C(/C=C/c1ccccc1)N(Cc1ccc(Cl)cc1)C1CCS(=O)(=O)C1 (configuration not stated)	none
Cc1cc2c(c(=O)n1CCCn1ccnc1)C(c1ccco1)C(C#N)=C(N)O2 (configuration not stated)	none
CC(=O)Nc1ccc(NC(=O)C(C)OC(=O)CNS(=O)(=O)c2ccc(Br)cc2Cl)cc1 (configuration not stated)	none
COc1cc(CN2CCNC(=O)C2CC(=O)N2CCCN(C(C)=O)CC2)cc(OC)c1 (configuration not stated)	Sm TGR block 32µM
Cn1c(N)c(C(=O)COC(=O)Cc2ccc(Cl)c(Cl)c2)c(=O)n(C)c1=O	none (no result: AmpC detergent, Sm TGR block)
COc1ccc(CN2C(=O)NC(=O)/C(=C/c3ccc([N+](=O)[O-])o3)C2=O)cc1	AmpC detergent inconclusive, Sm TGR block inconclusive
CCOC(=O)c1cc(OC(=O)c2cc(Cl)ccc2OC)n(-c2ccccc2)n1	none (no result: AmpC no deterg)
Cc1ccc(NC(=O)c2ccc(Cl)c(N3C(=O)C=CC3=O)c2)cc1	Sm TGR block 0.56µM
Cc1cc(C(=O)COC(=O)c2cc(Cl)c(O)c(Cl)c2)c(C)n1C	Sm TGR block 50.1µM
COC(=O)C1=C(C)NC(=S)NC1c1ccc(-c2cc(Cl)ccc2Cl)o1 (configuration not stated)	AmpC no deterg inconclusive, Sm TGR block 13µM
COc1ccc(CCn2c(C)cc(C(=O)CCl)c2C)cc1OC	Sm TGR block 11.2µM
COC(=O)c1ccc(NC(=O)c2ccc3c(c2)NC(=O)C2CCCN32)cc1 (configuration not stated)	none
CC(=O)N1CCN(CC(=O)Nc2ccc(Cl)c(S(=O)(=O)N(C)C)c2)CC1	AmpC detergent inconclusive
Cc1ccc(-c2nc(CS(=O)CC(=O)NCc3ccccn3)c(C)o2)cc1 (configuration not stated)	Sm TGR block 56µM
CC(=O)CSc1nc2ccccc2s1	none
O=C(CCCC(=O)N1CCN(c2ccccc2F)CC1)c1ccccc1	AmpC detergent inconclusive
CN1C(=O)/C(=C/c2ccccc2OCc2ccccc2)NC1=S	none
CCN(CC)CCN1C(=O)C(O)=C(C(C)=O)C1c1ccccc1[N+](=O)[O-] (configuration not stated)	Sm TGR block 45µM
CC(=O)Nc1ccc(CN2CCc3c([nH]c4ccccc34)C2C(C)(C)C)cc1 (configuration not stated)	Sm TGR block 50µM
COc1cccc(-c2csc(-c3c(N)c(C(=O)c4ccc5c(c4)OCO5)n4ccccc34)n2)c1	none (no result: AmpC no deterg)
COc1cc(O)c(C(=O)O)c(CCc2ccccc2)c1	none (no result: AmpC detergent, Sm TGR block)
Cc1ccc(C(=O)N(C)c2ccc(OCC(=O)N3c4ccc(C)cc4C4CN(C)CCC43)cc2)cc1 (configuration not stated)	Sm TGR block inconclusive
CC(C)(C)C(=O)Nc1ccnn1C1CCN(C(=O)c2ccc(Cl)cc2F)CC1	none
Cc1ccc(S(=O)(=O)n2nc(OC(=O)c3ccccc3F)cc2N)cc1	AmpC detergent inconclusive, Sm TGR block 15.8µM
Cc1ccc(-c2c3c(=O)n(C)c(=O)n(C)c3cn2Cc2ccccc2)cc1	Sm TGR block 44.7µM
Cn1c(=O)n(C)c2cc3[nH]cnc3cc21	none
O=C(N/N=C/c1ccc(Br)s1)c1ccco1	none
CCc1cc2c(=O)c(-c3cscn3)coc2c(CN(C)C)c1O	AmpC detergent inconclusive
COc1ccc(-c2c(C)nn3c4c(cnc23)C(=O)CC(c2ccccc2)C4)cc1 (configuration not stated)	none (no result: AmpC no deterg)
COC(=O)[C@]1(C)N[C@H](CN(C)C(=O)c2ccc(C(C)(C)C)cc2)[C@@H]2C(=O)N(Cc3ccccc3)C(=O)[C@@H]21	none (no result: AmpC detergent, Sm TGR block)
COc1cc(N=C2C(=O)N3c4c(cccc42)C(C)=CC3(C)C)cc(OC)c1	none
COc1ccc(CCn2c(C)c(C(C)=O)c(C(C)=O)c2C)cc1OC	none
CCCOc1ccccc1NC(=O)CC1Nc2ccccc2NC1=O (configuration not stated)	AmpC no deterg 18µM
Cc1cc(/C=N/Nc2ccc([N+](=O)[O-])cn2)c(C)n1-c1ccc(C(=O)O)cc1	Sm TGR block 35.5µM
COc1ccc(S(=O)(=O)N2CCCOC2CNC(=O)C(=O)NCc2ccco2)cc1 (configuration not stated)	none
CC(C)CN1CCC(=O)N([C@H](CSc2ccccc2)Cc2ccccc2)CC1	Sm TGR block inconclusive
O=C(c1ccccc1F)N(Cc1ccc(F)cc1)C1CCS(=O)(=O)C1 (configuration not stated)	AmpC detergent inconclusive
O=C(Nc1ccc(-c2cn3ccsc3n2)cc1)C1COc2ccccc2O1 (configuration not stated)	AmpC detergent inconclusive, AmpC no deterg 16µM
COC(=O)C(N)Cc1ccc(OC)c([N+](=O)[O-])c1 (configuration not stated)	none
N#CCCn1cc(C=C(C#N)C#N)c(-c2ccc(-c3ccccc3)cc2)n1	AmpC detergent inconclusive, Sm TGR block 5µM
CC(C)Oc1ccc(/C(O)=C2/C(=O)C(=O)N(CCN(C)C)C2c2ccco2)cc1 (configuration not stated)	AmpC detergent inconclusive, Sm TGR block inconclusive
Nc1nc(SCC(=O)N2CCN(c3ccc(F)cc3)CC2)n[nH]1	none
Cc1cc(-c2ccc(N=Nc3c(S(=O)(=O)O)cc4cc(S(=O)(=O)O)cc(N)c4c3O)c(C)c2)ccc1N=Nc1c(S(=O)(=O)O)cc2cc(S(=O)(=O)O)cc(N)c2c1O	AmpC detergent 12.6µM
Cc1ccc(S(=O)(=O)NNC(=O)c2cccs2)c(C)c1	Sm TGR block inconclusive
Cn1nnc(NC(=S)NC(=O)c2ccco2)n1	Sm TGR block inconclusive
O=C(NCCCCl)C1CC(=O)N(CCc2ccc(F)cc2)C1 (configuration not stated)	AmpC detergent inconclusive
N#CC1=C(N)Oc2cc(N)ccc2C1c1ccc(F)cc1 (configuration not stated)	none
CCOc1cc(C(Nc2cc(C)ccn2)c2ccc3cccnc3c2O)ccc1OC (configuration not stated)	Sm TGR block 0.28µM (no result: AmpC no deterg)
